Source: PubChem BioAssay
Shown is part of a subset that was picked to be rich in hits.
AMPAR-TARP mod – modulators of AMPA receptor GluA2-stargazin complexes; O88602+P19491; HEK293 GluA2+stargazin, membrane potential dye (FDSS), glutamate EC50; hits were called plate by plate, in both directions; 3.5% of 40,000 active; calls only at 30 µM;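 active = any of four per-well response measures lying three or more SD from its plate-wide compound average, in either direction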
GIRK2 activator – Activates human GIRK2-containing potassium channels | P48051 | HEK293 GIRK2/NPY4 cells, thallium flux fluorescence | activation (% efficacy), % for hits at 37.5 µM | 34,000 tested, under 10 active;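 active = primary screen hit, no activity in plain HEK293 cells, and in GIRK2-only cells above 5% efficacy rising with concentration; inactive = the rest, including fluorescent compounds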;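 note: efficacy is normalized control-subtracted fluorescence 15 s after thallium addition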
Target sequence (P48051 whole entry, looked up): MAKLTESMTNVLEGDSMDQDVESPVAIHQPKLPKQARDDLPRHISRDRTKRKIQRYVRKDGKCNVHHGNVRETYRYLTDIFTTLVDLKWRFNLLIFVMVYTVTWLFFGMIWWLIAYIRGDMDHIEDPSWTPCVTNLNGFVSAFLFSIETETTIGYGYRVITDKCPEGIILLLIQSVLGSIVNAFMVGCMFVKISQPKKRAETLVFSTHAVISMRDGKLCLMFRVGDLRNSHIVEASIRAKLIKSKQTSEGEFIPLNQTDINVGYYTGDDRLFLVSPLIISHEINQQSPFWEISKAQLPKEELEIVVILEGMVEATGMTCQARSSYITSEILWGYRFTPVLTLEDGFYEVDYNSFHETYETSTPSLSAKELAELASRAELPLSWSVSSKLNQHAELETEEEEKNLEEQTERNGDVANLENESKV
Starred values were filed as active, the others as inactive; i = inactive; / = not tested or not shown; + = active, no number; [ ] = another dose, or the depositor's remark.

SMILES	AMPAR-TARP mod	GIRK2 activator
COc1cc(/C=C/C(=O)NCCCn2cccc2)cc(OC)c1OC	+	i
COc1ccc(Cl)cc1C(=O)NCC(O)(c1cccs1)C1CC1 (stereo unspecified)	+	i
CCc1cc(S(=O)(=O)N2CCN=C2c2ccccc2)ccc1OC	+	i
Cn1c(=O)c2c(nc(CN3CCN(c4ccc(F)cc4)CC3)n2CC(=O)C(C)(C)C)n(C)c1=O	i	i
Cc1nnsc1C(=O)Nc1ccc2c(c1)CC(=O)N2C	+	i
CC(c1ccccc1)n1c(C2CC(=O)N(C(C)(C)C)C2)nc2ccccc21 (stereo unspecified)	+	/
CCc1cc(CC)n(-c2nc3c(c(=O)n(CC(C)C)c(=O)n3C)n2CCOC)n1	i	/
Cc1cc(NC(=O)CSc2nnc(N3CCN(C(=O)Cc4cccs4)CC3)s2)no1	+	i
COc1ccc(-n2nc3c(c2NC(=O)C(=O)NCc2ccco2)CS(=O)(=O)C3)cc1	+	i
O=C(NCC(c1cccc2ccccc12)N1CCOCC1)c1ccc(Br)cc1 (stereo unspecified)	+	i
CCOc1ccc(NC(=O)Cn2cc(OC)c(=O)cc2CSc2nc(C)cs2)cc1	i	i
NC(=O)c1ccc(NC(=O)CCCn2nc(-c3cccs3)ccc2=O)cc1	/	i
Cn1c(=O)c2cc(C(=O)NCCN3CCOCC3)sc2n(C)c1=O	+	i
Cc1cc(-c2nnc(NC(=O)c3ccc(C(C)(C)C)cc3)o2)nn1C	i	i
O=C(NCC1CCN(C(=O)c2cc3ccccc3o2)CC1)c1cc(-c2ccccc2)on1	+	i
Cn1c(=O)c2c(nc(N3CCCCCC3)n2CC(O)COc2ccccc2)n(C)c1=O (stereo unspecified)	i	/
COCCn1c(=S)[nH]c2cc(C(=O)N3CCN(c4ccccc4)CC3)ccc2c1=O	i	i
COCCn1nc(-c2ccc(Cl)cc2)ccc1=O	i	i
CC(C)Cn1c(-c2ccc([N+](=O)[O-])cc2)nc2c(c(=O)c3ccccc3n2C)c1=O	+	/
CN1CCN(n2c3c(c(SCC(=O)Nc4cccc([N+](=O)[O-])c4)nc2=O)CCC3)CC1	i	i
Cc1ccc(C)c(OCC(=O)Nc2c(C)cccc2C(C)C)c1C	+	i
O=C(COc1ccc(F)cc1)NCCS(=O)(=O)N1CCN(Cc2ccccc2)CC1	i	i
O=C(CSc1nc(=O)n(CCO)c2c1CCCC2)N1CCc2ccccc21	i	i
N#Cc1c(NC(=O)c2cc3ccccc3o2)sc2c1CCN(Cc1ccccc1)C2	+	/
CCCc1c(C(=O)Nc2ccccc2F)nnn1-c1ccccc1	i	7.0%*[25 µM]
SMILES	AMPAR-TARP mod	GIRK2 activator
O=C(Nc1nnc(-c2cccs2)o1)c1cc(Cl)ccc1Cl	i	/
O=[N+]([O-])c1ccc(O)c(/C=C/c2ccc3cccc(O)c3n2)c1	i	/
CCn1c(C2CC(=O)N(Cc3ccccc3)C2)nc2ccccc21 (stereo unspecified)	i	/
CCc1ccccc1NC(=O)COC(=O)CCCC1=NS(=O)(=O)c2ccccc2N1	i	/
CN(C)c1ccc(N2CCN(C(=O)c3ccc(S(N)(=O)=O)cc3)CC2)nn1	+	i
COc1ccc(S(=O)(=O)Nc2nc(C(=O)Nc3ccc(Cl)cc3)cs2)cc1	i	i
CCOC(=O)N1CCC(NC(=O)C2CCN(c3cc(Sc4cc(C)ccc4C)ncn3)CC2)CC1	+	i
CCN(CC)S(=O)(=O)c1ccc(C(=O)N2c3ccccc3CC2C(=O)NC)cc1 (stereo unspecified)	i	i
Cc1cc(C)n(CC(=O)N2CCN(S(C)(=O)=O)CC2)n1	i	/
COc1ccccc1Cc1noc(C2CN(S(=O)(=O)c3ccc(Cl)s3)C2)n1	/	i
COC(=O)/C=C1\S/C(=N/Nc2nc(C)cc(C)n2)N(c2ccccc2)C1=O	/	i
CC1CCCCN1c1nc2c(S(=O)(=O)c3ccccc3)nnn2c2ccc(Cl)cc12 (stereo unspecified)	+	i
COc1cc([N+](=O)[O-])ccc1NC(=O)c1ccc(=O)n(Cc2cccc(C(F)(F)F)c2)c1	i	i
O=S(=O)(c1cc(F)ccc1F)N1CCC(Cn2ccnc2-c2ccccc2)CC1	+	i
COc1ccc(-c2nnc3ccc(OCCNC(=O)c4ccco4)nn23)cc1	+	i
COc1ccc(NC(=O)c2ccc(=O)n(CC(=O)Nc3cccc(C(C)=O)c3)n2)cc1	i	i
COc1ccc(Cl)cc1NC(=O)Nc1cc(N2CCCS2(=O)=O)ccc1OC	+	i
O=C(C1CC1)N1CCc2ccc(NS(=O)(=O)c3ccc4c(c3)OCCO4)cc21	i	i
COc1ccc(CCNC(=O)C(=O)NCc2ccccc2Cl)cc1OC	i	/
Cn1c(=O)c2cc(C(=O)NCCCCO)sc2n(C)c1=O	+	i
COc1ccc(NC(=O)Nc2ccc(Nc3ccc(-n4nc(C)c(C)c4C)nn3)cc2)cc1	i	i
Cc1ccc2nc3c(cc(C(=O)NCC(=O)OC(C)C)n3Cc3ccccc3)c(=O)n2c1	i	i
O=C(CCCCn1c(=O)[nH]c2ccccc2c1=O)NC1CCCCCC1	i	i
COc1cccc(NC(=O)C(C)Sc2nnnn2-c2ccc(C)cc2)c1 (stereo unspecified)	i	/
COC(=O)Cn1c(=O)c2c(nc3n(-c4ccccc4OC)c(C)cn23)n(C)c1=O	i	/
SMILES	AMPAR-TARP mod	GIRK2 activator
COc1ccc(Cl)cc1C(=O)NCC(O)(c1ccccc1)C1CC1 (stereo unspecified)	+	/
COc1cccc(NC(=O)Cn2c(=O)n(Cc3ccccc3)c(=O)c3nscc32)c1	i	i
CCN(CC)C(=O)Oc1ccc2c(=O)c(-c3ccccc3)c(C)oc2c1	i	/
COc1ccc(OCC(=O)NCCc2ccc(OC)c(OC)c2)cc1	i	i
COc1ccc(-c2ccc(=O)n(CCNC(=O)c3ccc(S(=O)(=O)N(C)C)cc3)n2)cc1	i	/
Cc1noc(C)c1S(=O)(=O)NCCOc1ccc2nnc(-c3cccc(F)c3)n2n1	/	i
CC(C)(C)c1cc(NCCCn2ccnc2)n2ncc(-c3ccccc3)c2n1	i	i
CCOC(=O)C(C)Sc1ccnc2c1c(=O)n(C)c(=O)n2C (stereo unspecified)	i	i
COc1ccc(C(=O)Nc2nnc(-c3ccc(OC)c(OC)c3)o2)cc1OC	+	i
COc1ccc2nc(-c3cccc(NS(=O)(=O)c4cccc(Cl)c4Cl)c3)cn2n1	/	i
CCOc1ccc(S(=O)(=O)NCC2CCN(C3CCCC3)CC2)cc1C	+	i
COc1cn(CC(=O)Nc2ccc(NC(C)=O)cc2)c(CSc2nnnn2C)cc1=O	i	i
O=C(NCC#CCN1CCc2ccccc2C1)c1cccc(Cl)c1	i	i
COc1cc(S(=O)(=O)Nc2cccc3cn[nH]c23)c(OC)cc1Cl	i	/
O=C(CC1SC(=O)N(CC(=O)c2ccccc2)C1=O)Nc1ccc(Br)cc1 (stereo unspecified)	i	i
O=S(=O)(CCCOc1ccc(F)cc1)NC1CCN(Cc2ccccc2)CC1	+	i
CCOc1cccc2sc(NC(=O)c3c(C)cnn3C)nc12	/	i
CSc1ccccc1CN1CCC(CNC(=O)/C=C/c2ccc3c(c2)OCO3)CC1	i	i
